Values without a mark were called inactive. How the calls were made is not given here.
The compounds below were run on HIV-1 nucleocapsid protein NCp7 (binding to TG oligonucleotide) (assay: HIV Nucleocapsid (AID 346;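 further: potency is for inhibitors that block NC binding and lower polarization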)). Details: HIV-1 NC / fluorescein-TGTGTGTG probe, fluorescence polarization.
Experimental: NCGC Assay Overview: HIV-1 nucleocapsid protein (HIV-1 NC) is a small (6.5 kDa) basic zinc-finger protein which participates in packaging of viral genomic RNA. The spacing and metal-chelating residues (3 Cys, 1 His) of the Cys-X2-Cys-X4-His-X4-Cys Zn fingers are conserved among all known retroviruses (J. Med. Chem. 1998, 41, 1371-1381). HIV-1 NC was assayed for its binding to the consensus sequence single-stranded 5'-TGTGTGTG. […] High salt was included to increase the stringency of binding and inhibitor screen. Reducing agents and zinc were present to stabilize the nucleocapsid zinc-finger protein.
NCGC Assay Protocol Summary: Buffer. Hepes pH 7.5, 250mM NaCl, 1uM ZnCl2. 0.004% polyethylene glycol 20000. TCEP (100 uM) and 2-Mercaptoethanol (5 mM), added fresh the day of the experiment. Reagents/Controls. 10 nM TG4xF only in columns 3 and 4 as negative control. 10 nM TG4xF/100 nM HIV-1 NC in columns 1, 2, 5-48. Titration of control compound NSC-13778 (from 20 mM, then 1:2) pin-transferred to column 2. Assay Steps. Two uL of reagents were dispensed to 1536-well Kalypsys black plates. The plates were centrifuged for 1 min at 1000 rpm. Compounds and controls (20 nL) were transferred via Kalypsys PinTool. The plates were incubated for 1 hr at room temperature, and then read on ViewLux (Perkin-Elmer). High-throughput CCD imager using fluorescein polarization filter set and 45 seconds exposure time.
Potency means the concentration at half of the fitted maximal effect.

| Compound | Potency [µM] |
| --- | --- |
| CN1CC[C@@]2(CCCN(C(=O)Oc3ccccc3)C2)C1 | > 20 |
| O=C(Nc1ccccc1)N1CC[C@@]2(CCCN(C(=O)Oc3ccccc3)C2)C1 | > 20 |
| CN1CCCC2(CCN(C(=O)c3ccco3)CC2)C1 | > 20 |
| O=C(Nc1cccc(F)c1)N1CCCC2(CCN(C(=O)Oc3ccccc3)CC2)C1 | > 20 |
| N#Cc1ccc(CN2CCCC3(CCN(C(=O)Oc4ccccc4)CC3)C2)cc1 | > 20 |
| CC(C)CN1CCCC2(CCN(C(=O)c3ccncc3)CC2)C1 | > 20 |
| CN1CCCC2(CCN(C(=O)Oc3ccccc3)CC2)C1 | > 20 |
| CS(=O)(=O)N1CCC2(CC1)CN(Cc1ccncc1)C2 | > 20 |
| O=C(Oc1ccccc1)N1CCC2(CC1)CCN(C(c1ccccc1)c1ccccc1)CC2 | > 20 |
| O=C(c1ccncc1)N1CCC[C@@]2(CCN(Cc3nccs3)C2)C1 | > 20 |
| c1ccc(N2CC3(CCNCC3)C2)nc1 | > 20 |
| O=C(c1ccco1)N1CCC2(CC1)CN(Cc1ccncc1)C2 | > 20 |
| CC(C)CN1CC[C@@]2(CCCN(C(=O)c3ccncc3)C2)C1 | > 20 |
| CC(C)CN1CCCC2(CCN(C(=O)Oc3ccccc3)CC2)C1 | > 20 |
| Clc1ccccc1-c1cncnc1NCCc1cnc[nH]1 | > 20 |
| CC(C)NC(=O)N1CCC2(CC1)CCN(C(=O)Oc1ccccc1)CC2 | > 20 |
| CN1CC[C@@]2(CCCN(C(=O)c3ccco3)C2)C1 | > 20 |
| CN1CCCC2(CCN(C(=O)c3csnn3)CC2)C1 | > 20 |
| c1cc(N2CCCC3(CCNCC3)C2)ccn1 | > 20 |
| N#Cc1cccc(NC(=O)N2CC3(CCN(C(=O)Oc4ccccc4)CC3)C2)c1 | > 20 |

| Compound | Potency [µM] |
| --- | --- |
| c1cnc(N2CC3(CCNCC3)C2)nc1 | > 20 |
| c1ccc(N2CC[C@@]3(CCCNC3)C2)nc1 | > 20 |
| c1ccc(CN2CCC3(CCNCC3)CC2)cc1 | > 20 |
| O=C(Nc1ccccc1)N1CC2(CCN(C(=O)Oc3ccccc3)CC2)C1 | > 20 |
| O=C(c1ccco1)N1CCC[C@@]2(CCN(Cc3ccncc3)C2)C1 | > 20 |
| COc1ccc(NC(=O)N2CCCC3(CCN(C(=O)Oc4ccccc4)CC3)C2)cc1 | > 20 |
| c1csc(CN2CC[C@@]3(CCCNC3)C2)n1 | > 20 |
| Cc1noc(C)c1C(=O)N1CCC2(CCCN(CC(C)C)C2)CC1 | > 4 |
| O=C(Oc1ccccc1)N1CCC2(CCCN(Cc3ccccc3)C2)CC1 | > 20 |
| O=C(c1ccncc1)N1CCC2(CC1)CN(Cc1ccccc1)C2 | > 20 |
| O=C(Oc1ccccc1)N1CCC2(CCN(Cc3ccncc3)CC2)CC1 | > 20 |
| CC(C)NC(=O)N1CCC2(CCNCC2)CC1 | > 20 |
| c1ccc(N2CC3(CCNCC3)C2)cc1 | > 20 |
| CC(C)CN1CC[C@@]2(CCCN(C(=O)Oc3ccccc3)C2)C1 | > 20 |
| O=C(Oc1ccccc1)N1CCC2(CCN(Cc3ccccc3)CC2)CC1 | > 20 |
| O=C(c1cnccn1)N1CCC2(CC1)CN(Cc1ccncc1)C2 | > 20 |
| Cc1ccccc1-c1cncnc1NCCc1cnc[nH]1 | > 20 |
| c1csc(CN2CC3(CCNCC3)C2)n1 | > 20 |
| O=C(Nc1ccccc1)N1CC[C@@]2(CCCNC2)C1 | > 20 |
| c1ccc(N2CCC3(CCNCC3)CC2)nc1 | > 20 |

Reference: PubChem BioAssay (NCATS)
